This is an account of results in PubChem BioAssay (NCATS).

Test [1] concerns CRL-7250. Kind of test: Cytotoxic Profiling of Annotated Libraries Using Quantitative High-Throughput Screening (AID 1296008). For max response: % is set by controls: 0 for no effect and ±100 for the full control effect. Note: potency is the fitted concentration of half-maximal effect. To be noted: Five cell lines viability, CellTiter-Glo ATP luminescence, 48-72 h; max response: hits give low values. In short, it runs like this:
(§1)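 Cells exposed to compounds for 48 or 72 hr at 37 degrees Celsius. Viability read as ATP-coupled luminescence with CellTiter-Glo after 10 min at room temperature.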
For orientation: In ATP-based viability assays light output follows the ATP content of the culture.

The subject of test [2] is HaCat. Described as above. To be noted: Five cell lines viability, CellTiter-Glo ATP luminescence, 48-72 h; max response: hits give low values. A digest of the protocol:
as §1

The test system of test [3] is KB-3-1. The description is as above. To be noted: Five cell lines viability, CellTiter-Glo ATP luminescence, 48-72 h; max response: hits give low values. In short, it runs like this:
as §1

Test [4] concerns NIH3T3. The description is as above. To be noted: Five cell lines viability, CellTiter-Glo ATP luminescence, 48-72 h; max response: hits give low values. A digest of the protocol:
as §1

Test [5] relates to HACAT. Kind of test: qHTS assay to identify novel small-molecules to repurpose for Merkel cell carcinoma treatment (AID 1296009). To be noted: MCC and control cell lines, CellTiter-Glo viability, 72 h; at 44.8 µM (top of the series) unless noted. In short, it runs like this: (§2)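 Dose-response viability screen; 72 hr exposure at 37 degree celsius; CellTiter-Glo added, 10 min room temperature, luminescence read; RLUs scaled between no-cell and DMSO wells.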
Background: In qHTS, concentration-response curves come from the screen itself.

In test [6] the test system is HEK293T. Described as above. To be noted: MCC and control cell lines, CellTiter-Glo viability, 72 h; series mostly up to 44.8 µM. In short, it runs like this:
as §2

The structures appear in SMILES notation. Where “and” joins values, the source holds several entries; their conditions need not be identical. Equal entries are not always repeated. Results filed as inconclusive are left out. A number with no mark means an inactive call. Calls of active or inactive are those of the source. Calls come from the whole dose curve; as a rule, active = well fitted inhibition curve with a large enough effect; inconclusive = small, poorly fitted or top-dose-only effect; inactive = flat fitted curve, though single readings scatter. Starred links: 1 amine or outer side, 2 acyl side, 3 side chain; linkers in the order of their positions; H or OH if unused. Positions of bridges follow the written chain, without caps; N, C: chain ends. Non-standard residues stand in square brackets, D forms with d. Residues, ends and D or L forms follow the SMILES beside them. Chains are numbered I, II in the order given. Actinocin(9to1) = Cc1c2oc3c(C)ccc(C(=O)[*:1])c3nc-2c(C(=O)[*:2])c(N)c1=O; NMeV = CN[CH](C(=O)O)C(C)C; Sar = CNCC(=O)O
Note: nearly all actives have a fitted effect of over 60% in size.

In the case of `Cc1c2oc3c(C)ccc(C(=O)NC4C(=O)NC(C(C)C)C(=O)N5CCCC5C(=O)N(C)CC(=O)N(C)C(C(C)C)C(=O)OC4C)c3nc-2c(C(=O)NC2C(=O)NC(C(C)C)C(=O)N3CCCC3C(=O)N(C)CC(=O)N(C)C(C(C)C)C(=O)OC2C)c(N)c1=O` (stereo not drawn) (I: TVP[Sar][NMeV] / II: TVP[Sar][NMeV]; ester I:1-I:C, II:1-II:C; linker I:N-II:N via Actinocin(9to1); configuration not given here), the max response in test [1] is -99.9%; in test [2], -104%; in test [4], -100%. For the same compound, the Potency in test [3] is 0.0662 nM (active).
`COc1cc(C[C@@H](CO)[C@H](CO)Cc2ccc(O)c(OC)c2)ccc1O`: the max response in test [1] was -0.633%; in test [3], 3.84%. Further, the compound was classed as inactive in test [2], in test [4] and in test [5].
For `O=C(Nc1cccc(Nc2ncc(Br)c(NCCc3cnc[nH]3)n2)c1)N1CCCC1`, the Potency in test [1] is 4.18 µM (active); in test [2], 9.35 µM (active); in test [3], 1320 nM (active); in test [4], 4.69 µM (active).
Regarding `C=C[C@@H]1CN2CCC1C[C@H]2[C@H](O)c1ccnc2ccc(OC)cc12` (stereo partly drawn), the max response was 3.01% in test [1], -13.1% in test [2], -2.72% in test [3] and 3.02% in test [4].
On to `CC(=CC(=O)Nc1ccccc1C(=O)O)c1ccc2ccccc2c1`, for which the values for the max response in test [1], in test [3] and in test [4] were -3.34%, -21% and -22.4%, respectively. Further, the compound was classed as inactive in test [2] and in test [5].
For `Cn1cc(C[C@@H](N)C(=O)O)c2ccccc21`, in test [1], the Potency was 5.75 µM (active). For the same compound, the result in test [2] was inactive. The max response was 4.82% in test [3] and -2.88% in test [4]. In addition, the outcome in test [5] is “inactive [at 17.4 µM]”.
On to `C[C@](Cc1c[nH]c2ccccc12)(NC(=O)OC1C2CC3CC(C2)CC1C3)C(=O)NC[C@H](NC(=O)CCC(=O)O)c1ccccc1` (stereo partly drawn), for which the compound was called inactive in test [1], in test [2] and in test [5]. The max response in test [3] was -2.86%; in test [4], -5.4%.
Turning to `O=C1NC(O)CCN1[C@@H]1O[C@H](CO)[C@H](O)[C@H]1O` (stereo partly drawn), the max response in test [1] is -71.1%; in test [3] it was -2.55%; in test [4], 1.52%. Also, the result in test [2] and in test [5] was inactive.
For the compound `CC(C)(O)Cn1c(NC(=O)c2ccc(-c3cn[nH]c3)s2)nc2cc(CN3CCOCC3)ccc21`, the Potency in test [1] is 1.66 µM (active); in test [2], 1.32 µM (active); in test [3] it was 1050 nM (active); in test [4], 2.35 µM (active).
Regarding `CC(=O)N[C@@H]1[C@H](O[C@@H]2c3ccc(c(Cl)c3)Oc3cc4cc(c3O[C@H]3O[C@H](CO)[C@@H](O)[C@H](O)[C@H]3NC(=O)CCCCCCCC(C)C)Oc3ccc(cc3Cl)C[C@H]3NC(=O)[C@H](N)c5ccc(O)c(c5)Oc5cc(O)cc(c5)[C@H](NC3=O)C(=O)N[C@H]4C(=O)N[C@H]3C(=O)N[C@@H]2C(=O)N[C@@H](C(=O)O)c2cc(O)cc(O[C@H]4O[C@H](CO)[C@@H](O)[C@H](O)[C@H]4O)c2-c2cc3ccc2O)O[C@H](CO)[C@@H](O)[C@@H]1O`, the outcome in test [1] and in test [3] was inactive. Further, the max response is 2.16% in test [2] and 4.41% in test [4]. Further, the Potency entry in test [6] is “inactive”.
Regarding `C[C@H](NC(=O)[C@@H](O)c1cc(F)cc(F)c1)C(=O)N[C@@H]1C(=O)N(C)c2ccccc2-c2ccccc21`, the max response in test [1] was -10.4%; in test [2], -6.76%; in test [3], -9.73%; in test [4], -4.85%.
As for `Cc1ccccc1C(=O)Nc1ccc(C(=O)N2CCCC(O)c3cc(Cl)ccc32)c(C)c1` (stereo not drawn), the results for the max response in test [1], in test [2] and in test [4] were -23.5%, 1.52% and -21%, respectively. In test [3], the outcome was inactive.
Take `Cn1cnc(=N)c2[nH]cnc21`: the Potency in test [1] was 8.33 µM (active); in test [2], 13.2 µM (active); in test [3] it was 10500 nM (active); in test [4] it was 9.35 µM (active).
`CC(C)c1cnn2c(NCc3ccccc3)cc(NCCCCCCN)nc12`: the result in test [1], in test [2] and in test [5] was inactive. For the same compound, the max response is 3.97% in test [3] and 0.624% in test [4].
For `OCCN1C[C@H](O)[C@@H](O)[C@H](O)[C@@H]1CO`, the max response was -0.792% in test [1] and -2.06% in test [4]. The outcome in test [2], in test [3] and in test [5] was inactive.
On to `O=C1NC(=O)[C@@H](c2cn3c4c(cccc24)CCC3)[C@H]1c1c[nH]c2ccccc12`, for which the Potency is 13.2 µM (active) in test [1], 833 nM (active) in test [3] and 2.09 µM (active) in test [4]. In addition, the outcome in test [2] and in test [5] was inactive.
For `C[C@@]12C[C@@]3(O)O[C@@H](O1)[C@]1(COC(=O)c4ccccc4)[C@@H]3C[C@@]12O[C@@H]1O[C@H](CO)[C@@H](O)[C@H](O)[C@@H]1O`, in test [1], the max response is 4.21%. For the same compound, the compound was classed as inactive in test [2], in test [3], in test [4] and in test [5].
In the case of `c1ccc2c(Oc3nc(Nc4ccc(N5CCOCC5)cc4)c4ncn(C5CCCCC5)c4n3)cccc2c1`, the max response in test [1] is -3.84% and 0.807%; in test [3], 8.53%; in test [4], 1.5% and -0.0324%. Also, the compound was called inactive in test [2] and in test [5].
As for `C[C@@H](NCc1cc2ccccc2[nH]1)c1cccc2ccccc12`, the max response is 3.32% in test [1], 3.8% in test [3] and 2.38% in test [4]. In addition, the compound was called inactive in test [2] and in test [5].
